Source: ChEMBL document CHEMBL4513146, “CO-ADD screening of Karazin Kharkiv National University (Ukraine) compounds”
Potency and affinity values are given separately.

The compounds below were run on Staphylococcus aureus. Settings: Concentration 32 ug.mL-1;; ASSAY_TEST Inhibition of Bacterial Growth; detection method Absorption (OD600); MEDIA CAMHB; plate type 384well; NBS; CORNING #3640; time 18 hr.

Row | Structure (SMILES) | Inhibition [%]
1 | Cc1cc2nn(CC(=O)Nc3cc(F)cc(F)c3)c(=O)n2c(Nc2ccc(F)c(C)c2)n1 | 7.29
2 | CCOC(=O)C1CCCN(C(=O)Cn2nc3n(CC(C)C)c(=O)c4sccc4n3c2=O)C1 (stereo not drawn) | -2.49
3 | O=C(Cn1nc2c3cc(-c4ccc(Cl)cc4)nn3ccn2c1=O)N1CCN(c2ccccc2)CC1 | 8.68
4 | Cc1cc(C)cc(NC(=O)Cn2nc3ccc(SC(C)(C)C)nn3c2=O)c1 | 9.02
5 | Cc1cccc(Oc2nccn3c(=O)n(CC(=O)Nc4ccccc4C(F)(F)F)nc23)c1C | 14.33
6 | O=C(Cn1nc2ccc(-c3ccccc3)nn2c1=O)Nc1cccc(Cl)c1 | -4.62
7 | CCc1cccc(C)c1NC(=O)Cn1nc2ccc(SCc3ccc(Cl)cc3)nn2c1=O | -4.43
8 | CC(C)c1nnc2c(=O)n(CC(=O)Nc3cccc(Cl)c3)c3ccccc3n12 | 5.77
9 | COc1cccc(-n2ccn3c(SCc4ccccc4C)nnc3c2=O)c1 | 11
10 | CCCCOc1ccc(-c2cc3c4nnc(SCC(=O)Nc5cc(C)ccc5OC)n4ccn3n2)cc1 | -29
11 | COC(=O)c1cccc(NC(=O)Cn2nc3ccc(-c4ccc(C)c(C)c4)nn3c2=O)c1 | 2.69
12 | COc1ccc(-n2ccn3c(SCC(=O)N4CCN(c5ccccc5F)CC4)nnc3c2=O)cc1 | 7.08
13 | O=C(Cn1nc2nc(Nc3ccc(F)cc3)ccn2c1=O)Nc1ccc(F)cc1 | -16.48
14 | COc1ccc(-c2nc(CSc3nc4ccccc4n4c(C(C)C)nnc34)c(C)o2)cc1OC | -10.5
15 | CCc1ccc(N(Cc2ccccc2F)S(=O)(=O)c2cccn3c(CC)nnc23)cc1 | -9.17
16 | O=C(Cn1nc2ccc(SC3CCCCC3)nn2c1=O)Nc1ccc2c(c1)CCC2 | 4.8
17 | O=c1c2sccc2n2c(=O)n(Cc3ccccc3F)nc2n1CCc1ccccc1 | 9.4
18 | COc1cccc(-n2ccn3c(SCC#N)nnc3c2=O)c1 | 16.24
19 | COc1ccccc1N1CCN(C(=O)CSc2nc3ccccc3n3cnnc23)CC1 | 11.06
20 | COc1ccc(N(Cc2ccc(F)cc2)S(=O)(=O)c2ccc3nncn3c2)cc1 | -7.56

Row | Structure (SMILES) | Inhibition [%]
21 | Cc1cc(C)cc(Nc2nc(C)cc3nn(CC(=O)N(C)c4cccc(C)c4)c(=O)n23)c1 | 5.67
22 | COc1ccc(CN(c2ccc(F)cc2)S(=O)(=O)c2cccn3c(C)nnc23)cc1 | 15.23
23 | Cc1ccc(-c2cc3c4nnc(CCC(=O)N5CCN(c6ccccn6)CC5)n4ccn3n2)cc1C | -0.56
24 | Cc1ccc(NC(=O)Cn2nc3c4cc(-c5ccc(Cl)cc5)nn4ccn3c2=O)cc1F | 11.6
25 | Cc1ccc(-n2ccn3c(=O)n(Cc4ccccc4)nc3c2=O)cc1C | 5.93
26 | Cc1cccc(C)c1NC(=O)Cn1nc2n(C)c(=O)c3c(c(-c4ccccc4)cn3C)n2c1=O | 8.81
27 | COc1ccc(-c2cc3c4nnc(SCC(=O)NCc5ccc(C)cc5)n4ccn3n2)cc1 | -10.11
28 | CC(=O)c1cccc(NC(=O)CSc2nnc3ccc(C(=O)Nc4cccc(F)c4)cn23)c1 | 12.95
29 | Cc1cc(Br)ccc1NC(=O)Cn1nc2c(Sc3ccccc3)nccn2c1=O | 4.58
30 | CCOC(=O)c1cccc(NC(=O)Cn2nc3c(Oc4cccc(C)c4C)nccn3c2=O)c1 | -16.27
31 | Cc1c(Cl)cccc1-n1ccn2c(=S)[nH]nc2c1=O | 26.02
32 | CCc1ccccc1NC(=O)CSc1nnc2c(=O)n(-c3ccccc3)ccn12 | 10.95
33 | COc1ccc(NC(=O)Cn2nc3c4cc(-c5ccc(C)c(C)c5)nn4ccn3c2=O)cc1OC | 7.31
34 | CCc1ccc(NC(=O)Cn2c(=O)c3nnc(C(C)C)n3c3ccccc32)cc1 | 6.08
35 | O=C(Cn1nc2c3cc(-c4ccc(F)cc4)nn3ccn2c1=O)N1CCCc2ccccc21 | -1.84
36 | CC(=O)c1ccc(NC(=O)Cn2c(=O)c3nnc(C(C)C)n3c3ccccc32)cc1 | 5.44
37 | Cc1ccc(NC(=O)Cn2nc3c(Sc4ccccc4)nccn3c2=O)c(C)c1 | 5.22
38 | CCOc1ccc(C(=O)CSc2nnc3c(=O)n(-c4ccc(OCC)cc4)ccn23)cc1 | 18.9
39 | COc1cc(OC)c(NC(=O)Cn2nc3c(Sc4cccc(C)c4)nccn3c2=O)cc1Cl | 10.36

These compounds were tested on Escherichia coli. Settings: Concentration 32 ug.mL-1;; ASSAY_TEST Inhibition of Bacterial Growth; detection method Absorption (OD600); MEDIA CAMHB; plate type 384well; NBS; CORNING #3640; time 18 hr.

Row | Structure (SMILES) | Inhibition [%]
40 | Cc1cc2nn(CC(=O)Nc3cc(F)cc(F)c3)c(=O)n2c(Nc2ccc(F)c(C)c2)n1 | -2.56
41 | CCOC(=O)C1CCCN(C(=O)Cn2nc3n(CC(C)C)c(=O)c4sccc4n3c2=O)C1 (stereo not drawn) | -6.05
42 | O=C(Cn1nc2c3cc(-c4ccc(Cl)cc4)nn3ccn2c1=O)N1CCN(c2ccccc2)CC1 | -1.74
43 | Cc1cc(C)cc(NC(=O)Cn2nc3ccc(SC(C)(C)C)nn3c2=O)c1 | -2.5
44 | Cc1cccc(Oc2nccn3c(=O)n(CC(=O)Nc4ccccc4C(F)(F)F)nc23)c1C | 3.1
45 | O=C(Cn1nc2ccc(-c3ccccc3)nn2c1=O)Nc1cccc(Cl)c1 | -11.73
46 | CCc1cccc(C)c1NC(=O)Cn1nc2ccc(SCc3ccc(Cl)cc3)nn2c1=O | -10.21
47 | CC(C)c1nnc2c(=O)n(CC(=O)Nc3cccc(Cl)c3)c3ccccc3n12 | -3.24
48 | COc1cccc(-n2ccn3c(SCc4ccccc4C)nnc3c2=O)c1 | -3.45
49 | CCCCOc1ccc(-c2cc3c4nnc(SCC(=O)Nc5cc(C)ccc5OC)n4ccn3n2)cc1 | -22.73
50 | COC(=O)c1cccc(NC(=O)Cn2nc3ccc(-c4ccc(C)c(C)c4)nn3c2=O)c1 | -10.93
51 | COc1ccc(-n2ccn3c(SCC(=O)N4CCN(c5ccccc5F)CC4)nnc3c2=O)cc1 | -4.94
52 | O=C(Cn1nc2nc(Nc3ccc(F)cc3)ccn2c1=O)Nc1ccc(F)cc1 | -2.62
53 | COc1ccc(-c2nc(CSc3nc4ccccc4n4c(C(C)C)nnc34)c(C)o2)cc1OC | 0.54
54 | CCc1ccc(N(Cc2ccccc2F)S(=O)(=O)c2cccn3c(CC)nnc23)cc1 | 1.03
55 | O=C(Cn1nc2ccc(SC3CCCCC3)nn2c1=O)Nc1ccc2c(c1)CCC2 | -2.69
56 | O=c1c2sccc2n2c(=O)n(Cc3ccccc3F)nc2n1CCc1ccccc1 | 0.41
57 | COc1cccc(-n2ccn3c(SCC#N)nnc3c2=O)c1 | 0.96
58 | COc1ccccc1N1CCN(C(=O)CSc2nc3ccccc3n3cnnc23)CC1 | 4.69
59 | COc1ccc(N(Cc2ccc(F)cc2)S(=O)(=O)c2ccc3nncn3c2)cc1 | -2.8

Row | Structure (SMILES) | Inhibition [%]
60 | Cc1cc(C)cc(Nc2nc(C)cc3nn(CC(=O)N(C)c4cccc(C)c4)c(=O)n23)c1 | -3.82
61 | COc1ccc(CN(c2ccc(F)cc2)S(=O)(=O)c2cccn3c(C)nnc23)cc1 | -3.22
62 | Cc1ccc(-c2cc3c4nnc(CCC(=O)N5CCN(c6ccccn6)CC5)n4ccn3n2)cc1C | -4.11
63 | Cc1ccc(NC(=O)Cn2nc3c4cc(-c5ccc(Cl)cc5)nn4ccn3c2=O)cc1F | 6.51
64 | Cc1ccc(-n2ccn3c(=O)n(Cc4ccccc4)nc3c2=O)cc1C | -8.73
65 | Cc1cccc(C)c1NC(=O)Cn1nc2n(C)c(=O)c3c(c(-c4ccccc4)cn3C)n2c1=O | 0.54
66 | COc1ccc(-c2cc3c4nnc(SCC(=O)NCc5ccc(C)cc5)n4ccn3n2)cc1 | 0.51
67 | CC(=O)c1cccc(NC(=O)CSc2nnc3ccc(C(=O)Nc4cccc(F)c4)cn23)c1 | -3.3
68 | Cc1cc(Br)ccc1NC(=O)Cn1nc2c(Sc3ccccc3)nccn2c1=O | -5.92
69 | CCOC(=O)c1cccc(NC(=O)Cn2nc3c(Oc4cccc(C)c4C)nccn3c2=O)c1 | -3.26
70 | Cc1c(Cl)cccc1-n1ccn2c(=S)[nH]nc2c1=O | 0.89
71 | CCc1ccccc1NC(=O)CSc1nnc2c(=O)n(-c3ccccc3)ccn12 | -0.17
72 | COc1ccc(NC(=O)Cn2nc3c4cc(-c5ccc(C)c(C)c5)nn4ccn3c2=O)cc1OC | -0.24
73 | CCc1ccc(NC(=O)Cn2c(=O)c3nnc(C(C)C)n3c3ccccc32)cc1 | 6.05
74 | O=C(Cn1nc2c3cc(-c4ccc(F)cc4)nn3ccn2c1=O)N1CCCc2ccccc21 | -5.07
75 | CC(=O)c1ccc(NC(=O)Cn2c(=O)c3nnc(C(C)C)n3c3ccccc32)cc1 | -3.86
76 | Cc1ccc(NC(=O)Cn2nc3c(Sc4ccccc4)nccn3c2=O)c(C)c1 | -4.74
77 | CCOc1ccc(C(=O)CSc2nnc3c(=O)n(-c4ccc(OCC)cc4)ccn23)cc1 | 1.24
78 | COc1cc(OC)c(NC(=O)Cn2nc3c(Sc4cccc(C)c4)nccn3c2=O)cc1Cl | -1.94
